# The panel holds about 83,000 compounds, 20% with a hit somewhere; the sample as a whole holds those more often.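 In brief: 96-well plates, 48 h treatment, single concentration, percent growth endpoint.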 Calls of active or inactive are those of the source.
# Test system: RPMI-8226 leukemia
# Assay: NCI-60 one-dose screen, 48 h (100 = growth as untreated, 0 = no growth, -100 = all killed)
# Conditions: 10 µM unless noted
# Method: Growth inhibition of the RPMI-8226 human tumor cell line is measured as a screen for anti-cancer activity. Cells are grown in 96 well plates and exposed to the test compound for 48 hours. Compounds are tested at a single concentration, which is 10^-5 M for most compounds. The reported endpoint is percent growth (GI% or GIPRCNT), where numbers from 0 - 100% represent growth inhibition, and numbers from -100% - 0 represent cell death. For example, a value of 40 represents 60% growth inhibition. A value of 0 means no net growth occurred over the course of the experiment. A value of -40 indicates 40% of cells at the beginning of the experiment died by the end of the experiment. A value of -100 means all cells are dead at the end of the experiment.
# NCI-60 Human Tumor Cell Lines Screen was performed using the standard one-dose NCI protocol, which is described in more detail at https://dtp.cancer.gov/discovery_development/nci-60/default.htm.
# Compounds with GIPRCNT values below 10 were considered active. Activity score was based on GIPRCNT using the following formula: […]
# Score is 0 for GIPRCNT values of 100 or above, 50 for GIPRCNT values of 0, and 100 for GIPRCNT values of -100.
row,SMILES,growth
1,COc1ccc(-c2cc(C(=O)N=Nc3c(O)[nH]c4ccccc34)c3ccccc3n2)cc1OC,99.4% (inactive)
2,CCN1C(=S)N(CC)C2C1N=C(SC)N2/N=C/C=C/c1ccccc1[N+](=O)[O-] (stereo not given),83.4% (inactive)
3,CCOc1ccc([C@H]2C(C(=O)c3ccc(Cl)cc3)C3(N[C@@H]2c2ccccc2)C(=O)Nc2ccc(Br)cc23)cc1 (stereo not given in full),23.5% (inactive)
4,CN(C)CCCNc1c2ccc(Cl)cc2nc2c1oc1ccccc12,-21.1% (active)
5,CCCC(=O)NC(c1cccnc1)c1cc(C)c2cccnc2c1O (stereo not given),53.5% (inactive)
6,COc1ccc(-n2c(SCC(=O)Nc3ccc(-c4nc5ccccc5[nH]4)cc3)nc3ccccc3c2=O)cc1,-21.2% (active)
7,CC1=C(C)C(=O)C(Nc2cccc(C(F)(F)F)c2)=C(Cl)C1=O,-3.12% (active)
8,CC(O)C(NC(=O)C1CCCN1C(=O)CNC(=O)C1CC(=O)NCC(=O)NC(Cc2c[nH]c3ccccc23)C(=O)NC(Cc2ccc(O)cc2)C(=O)NCC(=O)NC(CO)C(=O)NC(CCC(N)=O)C(=O)NC(Cc2c[nH]c3ccccc23)C(=O)N1)C(=O)NCC(=O)NC(CCC(N)=O)C(=O)NC(CCCNC(=N)N)C(=O)NC(CC(=O)O)C(=O)O (stereo not given),83.5% (inactive)
9,O=C1c2c(c3c4cccnc4[nH]c3c3ccc4ccccc4c23)C(=O)N1CCO,72.7% (inactive)
10,O=C1c2c(c3c4cc(Br)ccc4[nH]c3c3ccc4ccccc4c23)C(=O)N1CCO,80.3% (inactive)
11,NC(=O)c1c(NC(=O)c2ccc(C3CCCCC3)cc2)sc2c1CCC(=O)C2,-15% (active)
12,O=C(Nc1nc2ccc(O)cc2s1)c1cccc(C(F)(F)F)c1,46.9% (inactive)
13,Cn1cc(-c2cc(N)n3nc(-c4cn(C)c5ccc(F)cc45)cc3n2)c2cc(F)ccc21,13.5% (inactive)
14,C#Cc1nc(C2=C(C)C(O)/C(=N/O)C2)cs1 (stereo not given),-15.4% (active)
15,CN(C)CCCNc1c2ccc(Cl)cc2nc2c1oc1ccc(Cl)cc12,-27.2% (active)
16,CNC(=O)c1cc(-c2ccc(NC(=O)Nc3ccc(N4CCOCC4)c(C(F)(F)F)c3)cc2)nc2cccnc12,9.25% (active)
17,CC(=NNc1ncnc2ccccc12)c1ccc(S(C)(=O)=O)cc1,98.6% (inactive)
18,Clc1ccc2c(NCCCn3ccnc3)c3oc4ccc(Cl)cc4c3nc2c1,82.8% (inactive)
19,C#Cc1nc(C2=C(C)C(=O)/C(=N/OC(C)=O)C2)cs1,32.3% (inactive)
20,N#Cc1nc(-c2ccccc2)oc1N1CC[C@@H](CO)C1,99.5% (inactive)

row,SMILES,growth
1,COc1ccc(-c2nn3c(-c4ccccc4F)nnc3s2)cc1,58% (inactive)
2,COc1ccccc1C(=O)CSc1nc(Nc2ccc(S(N)(=O)=O)cc2)c2ccccc2n1,90.8% (inactive)
3,O=c1/c(=C\c2ccc(-c3ccccc3)o2)sc2nc(-c3ccccc3)nn12,102% (inactive)
4,COc1ccc(-c2csc(N/N=C/c3c(-c4ccc(S(C)(=O)=O)cc4)nc4ccccn34)n2)cc1,91.4% (inactive)
5,C#Cc1nc(C2=C(C)C(O)CC2)cs1 (stereo not given),97.4% (inactive)
6,CN1CCN(Cc2ccc(NC(=O)c3cncc(C#Cc4cnc5ccc(N6CCSCC6)nn45)c3)cc2C(F)(F)F)CC1,-7.39% (active)
7,CCOC(=O)c1c(NC(=O)c2cccc(C(F)(F)F)c2)sc2cc(O)ccc12,73.9% (inactive)
8,O=C(CSc1nc2sc3c(c2c(=O)n1-c1ccc(Cl)cc1)CCCC3)NNC(=O)Nc1cccc(C(F)(F)F)c1,-7.39% (active)
9,COc1ccc(-c2nc3ccc(-c4nnc(SCC(=O)Nc5ccc(C(C)=O)cc5)o4)cc3[nH]2)cc1,97.1% (inactive)
10,COc1ccc(/C=C2\SC(=Nc3cc(C)on3)NC2=O)cc1,98.2% (inactive)
11,CSc1ccc2c(c1)N(C(=O)/C(C#N)=C/c1c[nH]c3ccccc13)c1ccccc1S2,21.3% (inactive)
12,N=C1CC(=O)NN1C(=O)CSc1nc2sc3c(c2c(=O)n1-c1ccc(Cl)cc1)CCCC3,102% (inactive)
13,CCOC(=O)c1c(Nc2ccccc2)nn2c(N)c(C#N)c(-c3ccc(Cl)cc3)nc12,86.1% (inactive)
14,Cc1c(NC(=O)CSc2nc3sc4c(c3c(=O)n2-c2ccc(Cl)cc2)CCCC4)c(=O)n(-c2ccccc2)n1C,86.7% (inactive)
15,COC(=O)C1CCCN(S(=O)(=O)/N=C2\NC(=O)NC2=C(Cl)Cl)C1 (stereo not given),0.297% (active)
16,CCOC(=O)c1c(Nc2ccccc2)nn2c(-c3ccco3)c(C#N)cnc12,79.3% (inactive)
17,CC(C)NC(=O)c1cc(-c2ccc(NC(=O)Nc3ccc(N4CCOCC4)c(C(F)(F)F)c3)cc2)nc2cccnc12,14.3% (inactive)
18,CC(=O)Oc1ccccc1C(=O)Nc1ccc(C(=O)/C=C/c2ccncc2)cc1,-25.8% (active)
19,O=C(CSc1nnc(-c2ccc3nc(-c4ccc(Cl)cc4)[nH]c3c2)o1)Nc1ccc(C(=O)/C=C/c2ccc(Cl)cc2)cc1,4.95% (active)
20,COc1ccccc1/C=C/C=N/NC1=NC2C(S1)N(C)C(=O)N2C (stereo not given),10.6% (inactive)

# Reference: PubChem BioAssay (NCI)
